Out of some 360,000 compounds screened, about 3,900 (1.1%) were called active. Many of the other results were omitted from the sample, so actives are more common in it than they were. Unmarked numbers belong to inactive results.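 The calls were made as follows: active = mean replicate inhibition score of at least 50 and every replicate individually at or above 50; inconclusive = only one of the two criteria met; inactive = mean below 50 and not all replicates reaching 50.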

In general, inhibition refers to the change of the read-out against control, counted positive when it falls.

This assay in a line: blockers of JRFL envelope-mediated fusion – HeLa-JRFL effector, CEM21 target cells, luciferase, primary screen (AID 651610).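 Also: 0% = plate neutral controls and 100% = maraviroc near 300 nM.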 Conditions: HeLa-JRFL Env/CEM21 cell fusion, hits give high values; at 16.7 µM unless noted.
Turning to `C[C@@H]1CCCCO[C@@H](CN(C)C(=O)Nc2cccc3ccccc23)[C@H](C)CN([C@H](C)CO)C(=O)c2cc(NS(C)(=O)=O)ccc2O1`, the inhibition is -3.83%.
In the case of `C=C1c2c(Cl)ccc(O)c2C(O)=C2C(=O)[C@]3(O)C(O)=C(C(N)=O)C(=O)[C@@H](N(C)C)[C@@H]3[C@@H](O)C12` (stereo partly drawn), the inhibition was 9.73% [at 12.3 µM].
On to `O=C(NCc1ccco1)c1ccc(Cn2c(=O)c3sccc3n(Cc3ccc(F)cc3)c2=O)cc1`, for which the inhibition was 78.1% [at 12.3 µM] (active).
With `O=C(CC1C(=O)NCCN1Cc1ccc(-c2ccccc2)cc1)NCc1ccncc1` (stereo not drawn), the inhibition was -0.899% [at 12.3 µM].
In the case of `CC[C@]1(C(=O)OC)[C@H]2C(=O)N(Cc3ccccc3)C(=O)[C@H]2[C@H]2CN=C(SCc3ccc(C#N)cc3)N21`, the inhibition is 87.6% [at 12.3 µM] (active).
`OCCN1CCN(C(=S)c2ccc(-c3ccccc3)cc2)CC1`: the inhibition was 71.3% [at 12.3 µM] (active).
As for `Cc1noc(C)c1S(=O)(=O)Nc1ccc2c(c1)CC(=O)N([C@H](C)CO)C[C@@H](C)[C@@H](CN(C)Cc1ccc(C(=O)O)cc1)O2`, the inhibition is 20.1%.
The same measure for `CS(=O)(=O)Nc1ccc2c(c1)[C@@H]1C[C@H](CC(=O)NCc3cc(F)ccc3F)O[C@@H](CO)[C@@H]1O2`: 18.1%; for `COc1ccccc1CNC(=O)C[C@H]1C[C@H]2c3cc(NS(=O)(=O)c4ccc(F)cc4)ccc3O[C@H]2[C@@H](CO)O1`: -11.5%; for `COc1ccccc1CC1(C)C(=O)Nc2ccc(OC(F)(F)F)cc21` (stereo not drawn): 5.2% [at 12.3 µM].
As to `O=C(C[C@@H]1CC[C@H]2NC[C@H](O)COC[C@@H]2O1)NCCN1CCCCC1`, the inhibition was -8.63%.
The same measure for `CO[C@H]1CN(C)C(=O)c2ccc(NS(=O)(=O)c3ccccc3)cc2OC[C@@H](C)N(Cc2nccs2)C[C@@H]1C`: -11.1%; for `COc1ccc(CCNc2ncnc3nc[nH]c23)cc1OC`: 18% [at 12.3 µM].
The figure for `Cc1cc(O)ccc1-c1cc(C(=O)NCc2cc(C(F)(F)F)cc(C(F)(F)F)c2)[nH]n1` is 59.8% [at 12.3 µM] (active).
On to `N#Cc1ccccc1-n1c(N)c(C(=O)N2CCCC2)sc1=S`, for which the inhibition was 59.1% [at 12.3 µM] (active).
In the case of `Cc1noc(C)c1C(=O)NCC1COc2ccccc2O1` (stereo not drawn), the inhibition is -5.41% [at 12.3 µM].
The same measure for `O=C(CN1C(=O)c2ccccc2S1(=O)=O)N1CCc2ccccc21`: 63.8% [at 12.3 µM] (active); for `N#C[C@@H]1[C@@H](c2ccc(-c3ccccc3F)cc2)[C@@H](CO)N1C(=O)C1CC1`: -18.6%.
`COc1ccc(S(=O)(=O)Nc2ccc3c(c2)C(=O)N([C@H](C)CO)C[C@@H](C)[C@H](CN(C)C(=O)Nc2ccc4c(c2)OCO4)O3)cc1`: the inhibition was 12%.
Take `CCOc1c(CNCc2ccc(C(=O)O)cc2)cccc1OC`: the inhibition is 1.89% [at 12.3 µM].
Consider `C[C@H](CO)N1C[C@H](C)[C@@H](CN(C)C(=O)CCC(F)(F)F)OCCCC[C@H](C)Oc2ccc(NC(=O)C3CCCCC3)cc2C1=O`, for which the inhibition was -45.1%.
For the molecule `Cc1nc(Nc2ccc(S(=O)(=O)N3CCCC3)cc2)c2nnn(Cc3ccccc3)c2n1`, the inhibition was 11.3% [at 12.3 µM].
For the molecule `CCOC(=O)[C@]12CCC=C1N(CCC1=CCCCC1)C(=O)[C@H](CC(=O)NCc1ccc(C)o1)C2`, the inhibition is -8.89% [at 12.3 µM].
Regarding `CCN(C(=O)CN1C(=O)/C(=C/c2ccc(F)cc2)SC1=S)C1CCS(=O)(=O)C1` (stereo not drawn), the inhibition is -11.4% [at 12.3 µM].
For the molecule `CCOC(=O)C1=C(CN2CCc3ccccc32)NC(=O)NC1c1cc(C)ccc1C` (stereo not drawn), the inhibition is -13.6% [at 12.3 µM].
The same measure for `C[C@@H]1CN([C@@H](C)CO)C(=O)c2cc(NC(=O)Cc3ccccc3)ccc2O[C@@H]1CN(C)S(=O)(=O)c1ccccc1`: -22.1%; for `CCOC(=O)C1=C(c2ccccc2)NC(=O)NC1c1cc(OCC)c(O)c([N+](=O)[O-])c1` (stereo not drawn): -15.8% [at 12.3 µM]; for `CC(=O)N1C[C@@H](CO)[C@@H](N(C)C(=O)C(C)(C)C)C[C@H]1c1ccccc1Br`: -6.57% [at 12.3 µM].
For the molecule `CCn1c(SCc2cc(=O)n3ccsc3n2)nc2ccccc21`, the inhibition is 9.35% [at 12.3 µM].
For the molecule `Cc1nn(Cc2ccc(F)cc2)c(C)c1NC(=O)c1noc2c1CCc1ccccc1-2`, the inhibition was 57.4% [at 12.3 µM] (active).
Turning to `C[C@@H]1CN([C@@H](C)CO)C(=O)Cc2cc(NS(=O)(=O)c3ccc(Cl)cc3)ccc2O[C@H]1CN(C)CC1CCCCC1`, the inhibition is 32.1%.
The figure for `C[C@H]1CCCCO[C@@H](CN(C)S(=O)(=O)c2ccc(Cl)cc2)[C@@H](C)CN([C@@H](C)CO)C(=O)c2cc(NS(=O)(=O)c3cn(C)cn3)ccc2O1` is 3.67%.
Turning to `C[C@H](CO)N1C[C@H](C)[C@@H](CN(C)Cc2ccncc2)Oc2ccc(NC(=O)Nc3ccccc3)cc2C1=O`, the inhibition is 4.38%.
For the molecule `CC(C)CC#Cc1ccc2c(c1)O[C@H](CN(C)Cc1ccncc1)[C@H](C)CN([C@H](C)CO)S2(=O)=O`, the inhibition is 12.7%.
On to `CCOC(=O)c1c(C)[nH]c2c1-c1ccccc1C(=O)C2=O`, for which the inhibition was 58.9% [at 12.3 µM] (active).
Consider `O=C(N[C@@H]1C=C[C@H](CC(=O)N2CCCCC2)O[C@H]1CO)c1cccc(F)c1`, for which the inhibition was 2.78%.
With `O=C(c1ccc(S(=O)(=O)N2CCCC2)cc1)N1CCN(c2ccccc2F)CC1`, the inhibition is -21.7% [at 12.3 µM].
`C[C@@H]1CCCCO[C@H](CN(C)C(=O)C2CCCCC2)[C@@H](C)CN([C@H](C)CO)C(=O)c2cc(NC(=O)C3CCCCC3)ccc2O1`: the inhibition was 13.6%.
In the case of `CCC(C)c1ccccc1N1CC(C(=O)N2CCN(S(=O)(=O)c3ccc(F)cc3)CC2)CC1=O` (stereo not drawn), the inhibition was 18.5% [at 12.3 µM].
As for `CC1(C)C(=O)Nc2ccccc2N1C(=O)COC(=O)Cn1cnc2ccccc2c1=O`, the inhibition is -40.1% [at 12.3 µM].
The same measure for `CCC(=O)N[C@H]1CC[C@@H](CC(=O)NCc2cc(F)cc(F)c2)O[C@@H]1CO`: -5.23%; for `CCCN(C)C[C@H]1OCCCC[C@@H](C)Oc2ccc(NC(=O)Nc3ccc(F)cc3)cc2C(=O)N([C@@H](C)CO)C[C@H]1C`: -12.4%; for `C[C@H]1CN([C@@H](C)CO)C(=O)c2cc(NC(=O)NC3CCCCC3)ccc2O[C@@H]1CN(C)S(=O)(=O)c1cccs1`: 7.17%.

The values are drawn from PubChem BioAssay AID651610 (Broad Institute, 2012).
